# In PubChem BioAssay (NCI):
# Several values for one entry are separate records, joined by “and”; a condition that tells them apart may be missing. Equal entries are not always repeated. About 83,000 compounds went through this panel and 20% of them were active in at least one assay; those are over-represented in the sample as a whole.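 Single-dose data. Exposure time 48 hours. Values below 10 considered active.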 A number with no mark means an inactive call. Activity calls are given as the source filed them.
# Assays:
# Assay in all cases: NCI-60 one-dose screen, 48 h (100 = growth as untreated, 0 = no growth, -100 = all killed)
# SNB-75 CNS = tested on: SNB-75 CNS
# SNB-19 CNS = tested on: SNB-19 CNS
# U251 CNS = conditions: 10 µM unless noted
# PC-3 prostate = tested on: PC-3 prostate
# SK-MEL-5 melanoma = tested on: SK-MEL-5 melanoma
# UACC-62 melanoma = tested on: UACC-62 melanoma
# LOX IMVI melanoma = conditions: 10 µM unless noted
# SK-MEL-28 melanoma = tested on: SK-MEL-28 melanoma
# HT29 colon = conditions: 10 µM unless noted
smiles,measurement,setting,value
CC(C)(C)OC(=O)c1ccc(NCc2cc(O)ccc2O)cc1,growth,SNB-75 CNS; 10 µM unless noted,30.5%
same,growth,SNB-19 CNS; 10 µM unless noted,62.6%
same,growth,U251 CNS,20.5%
same,growth,PC-3 prostate; 10 µM unless noted,12.5%
same,growth,SK-MEL-5 melanoma; 10 µM unless noted,52.4%
same,growth,UACC-62 melanoma; 10 µM unless noted,8.79% (active)
same,growth,LOX IMVI melanoma,24.3%
same,growth,SK-MEL-28 melanoma; 10 µM unless noted,8.43% (active)
N=C(N)N1CCc2ccccc2C1,growth,HT29 colon,102% and 105%
same,growth,SNB-75 CNS; 10 µM unless noted,98% and 109%
same,growth,SNB-19 CNS; 10 µM unless noted,99.9% and 103%
same,growth,U251 CNS,89.2% and 98.4%
same,growth,PC-3 prostate; 10 µM unless noted,89.3% and 128%
same,growth,SK-MEL-5 melanoma; 10 µM unless noted,102% and 111%
same,growth,UACC-62 melanoma; 10 µM unless noted,99.3% and 99%
same,growth,SK-MEL-28 melanoma; 10 µM unless noted,109%
N#CC1c2ccccc2C=CN1C(=O)c1ccccc1 (stereo unspecified),growth,SNB-75 CNS; 10 µM unless noted,92.1% and 98%
same,growth,SNB-19 CNS; 10 µM unless noted,103% and 109%
same,growth,U251 CNS,101% and 97.5%
same,growth,PC-3 prostate; 10 µM unless noted,92.4% and 146%
same,growth,SK-MEL-5 melanoma; 10 µM unless noted,97.1% and 107%
same,growth,UACC-62 melanoma; 10 µM unless noted,97.4% and 83.7%
same,growth,SK-MEL-28 melanoma; 10 µM unless noted,103% and 122%
Cc1cc2ccccc2c2cc3ccccc3cc12,growth,HT29 colon,88.3%
same,growth,SNB-75 CNS; 10 µM unless noted,100%
same,growth,SNB-19 CNS; 10 µM unless noted,105%
same,growth,U251 CNS,102%
same,growth,PC-3 prostate; 10 µM unless noted,90.8%
same,growth,SK-MEL-5 melanoma; 10 µM unless noted,89.8%
same,growth,UACC-62 melanoma; 10 µM unless noted,87.8%
same,growth,LOX IMVI melanoma,95.4%
same,growth,SK-MEL-28 melanoma; 10 µM unless noted,107%
COc1ccc(CCO)cc1,growth,HT29 colon,94.3%
same,growth,SNB-75 CNS; 10 µM unless noted,101%
same,growth,SNB-19 CNS; 10 µM unless noted,100%
same,growth,U251 CNS,95.5%
same,growth,PC-3 prostate; 10 µM unless noted,91.9%
same,growth,SK-MEL-5 melanoma; 10 µM unless noted,100%
same,growth,UACC-62 melanoma; 10 µM unless noted,98.5%
same,growth,LOX IMVI melanoma,99.5%
same,growth,SK-MEL-28 melanoma; 10 µM unless noted,111%
O=C(O)c1c2c(nc3ccccc13)Cc1ccccc1-2,growth,HT29 colon,109% and 101%
same,growth,SNB-75 CNS; 10 µM unless noted,99.6% and 101%
same,growth,SNB-19 CNS; 10 µM unless noted,108% and 101%
same,growth,U251 CNS,101% and 103%
same,growth,PC-3 prostate; 10 µM unless noted,99.2% and 86%
same,growth,SK-MEL-5 melanoma; 10 µM unless noted,110% and 102%
same,growth,UACC-62 melanoma; 10 µM unless noted,105% and 92.9%
same,growth,SK-MEL-28 melanoma; 10 µM unless noted,109% and 98.4%
COC(=O)C(Cc1cn(C(C)=O)c2ccccc12)P(=O)(OC)OC (stereo unspecified),growth,SNB-75 CNS; 10 µM unless noted,89.5%
same,growth,SNB-19 CNS; 10 µM unless noted,104%
same,growth,PC-3 prostate; 10 µM unless noted,88.6%
same,growth,SK-MEL-5 melanoma; 10 µM unless noted,96.8%
same,growth,UACC-62 melanoma; 10 µM unless noted,93.1%
same,growth,LOX IMVI melanoma,92.7%
same,growth,SK-MEL-28 melanoma; 10 µM unless noted,114%
COc1ccc(S(=O)(=O)c2ccc(F)cc2)cc1,growth,HT29 colon,106%
same,growth,SNB-75 CNS; 10 µM unless noted,101%
same,growth,SNB-19 CNS; 10 µM unless noted,93.1%
same,growth,U251 CNS,101%
same,growth,PC-3 prostate; 10 µM unless noted,94.1%
same,growth,SK-MEL-5 melanoma; 10 µM unless noted,106%
same,growth,UACC-62 melanoma; 10 µM unless noted,93.9%
same,growth,SK-MEL-28 melanoma; 10 µM unless noted,104%
CC(C)(C)OC(=O)NCCc1ccc(N)cc1,growth,HT29 colon,95.6%
same,growth,SNB-75 CNS; 10 µM unless noted,87.6%
same,growth,SNB-19 CNS; 10 µM unless noted,104%
same,growth,U251 CNS,103%
same,growth,PC-3 prostate; 10 µM unless noted,89.5%
same,growth,SK-MEL-5 melanoma; 10 µM unless noted,99.2%
same,growth,UACC-62 melanoma; 10 µM unless noted,100%
same,growth,LOX IMVI melanoma,106%
same,growth,SK-MEL-28 melanoma; 10 µM unless noted,112%
CC1NC(C)c2ccc3ccccc3c2O1 (stereo unspecified),growth,HT29 colon,99.8%
same,growth,SNB-75 CNS; 10 µM unless noted,85.6%
same,growth,SNB-19 CNS; 10 µM unless noted,104%
same,growth,PC-3 prostate; 10 µM unless noted,93.3%
same,growth,SK-MEL-5 melanoma; 10 µM unless noted,104%
same,growth,UACC-62 melanoma; 10 µM unless noted,93.7%
same,growth,LOX IMVI melanoma,97.7%
same,growth,SK-MEL-28 melanoma; 10 µM unless noted,111%
O=c1ccn2c(n1)OC1CC2OC1COC(c1ccccc1)(c1ccccc1)c1ccccc1 (stereo unspecified),growth,SNB-75 CNS; 10 µM,107%
same,growth,SNB-75 CNS; 100 µM,95.6%
same,growth,SNB-19 CNS; 10 µM,111%
same,growth,SNB-19 CNS; 100 µM,91.8%
same,growth,U251 CNS,89.2% [100 µM]
same,growth,PC-3 prostate; 10 µM,84.1%
same,growth,PC-3 prostate; 100 µM,63.1%
same,growth,SK-MEL-5 melanoma; 10 µM,100%
same,growth,SK-MEL-5 melanoma; 100 µM,28.5%
same,growth,UACC-62 melanoma; 10 µM,103%
same,growth,UACC-62 melanoma; 100 µM,44.5%
same,growth,LOX IMVI melanoma,105%
same,growth,SK-MEL-28 melanoma; 10 µM,118%
same,growth,SK-MEL-28 melanoma; 100 µM,74.3%
O=C(NC(=O)c1ccc(F)c(Cl)c1)NC1CC1,growth,HT29 colon,96.4% and 94.5%
same,growth,SNB-75 CNS; 10 µM unless noted,105% and 122%
same,growth,SNB-19 CNS; 10 µM unless noted,104%
same,growth,U251 CNS,104%
same,growth,PC-3 prostate; 10 µM unless noted,98.6% and 87.5%
same,growth,SK-MEL-5 melanoma; 10 µM unless noted,88%
same,growth,UACC-62 melanoma; 10 µM unless noted,99.8% and 96.6%
same,growth,LOX IMVI melanoma,98.6%
same,growth,SK-MEL-28 melanoma; 10 µM unless noted,111% and 107%
CC(=O)Oc1cc(C)c(OC(C)=O)c(C)c1C,growth,HT29 colon,114%
same,growth,SNB-75 CNS; 10 µM unless noted,132%
same,growth,SNB-19 CNS; 10 µM unless noted,96.4%
same,growth,U251 CNS,104%
same,growth,PC-3 prostate; 10 µM unless noted,90.5%
same,growth,SK-MEL-5 melanoma; 10 µM unless noted,91.4%
same,growth,UACC-62 melanoma; 10 µM unless noted,93.1%
same,growth,LOX IMVI melanoma,83.6%
same,growth,SK-MEL-28 melanoma; 10 µM unless noted,130%
CC(O)CCNC(c1ccccc1)C(O)c1ccccc1 (stereo unspecified),growth,HT29 colon,97.3%
same,growth,SNB-75 CNS; 10 µM unless noted,96.5%
same,growth,SNB-19 CNS; 10 µM unless noted,103%
same,growth,U251 CNS,106%
same,growth,PC-3 prostate; 10 µM unless noted,94.8%
same,growth,SK-MEL-5 melanoma; 10 µM unless noted,109%
same,growth,UACC-62 melanoma; 10 µM unless noted,108%
same,growth,LOX IMVI melanoma,99%
same,growth,SK-MEL-28 melanoma; 10 µM unless noted,112%
CCCCCCC(C)CC1=C(O)c2ccccc2C(=O)C1=O (stereo unspecified),growth,HT29 colon,66.6%
same,growth,SNB-75 CNS; 10 µM unless noted,61.6%
same,growth,SNB-19 CNS; 10 µM unless noted,46%
same,growth,U251 CNS,46.3%
same,growth,PC-3 prostate; 10 µM unless noted,33.9%
same,growth,SK-MEL-5 melanoma; 10 µM unless noted,11.9%
same,growth,UACC-62 melanoma; 10 µM unless noted,29.9%
same,growth,LOX IMVI melanoma,10.2%
same,growth,SK-MEL-28 melanoma; 10 µM unless noted,64.4%
COc1ccc2oc3cc(NCCN(C)C)ccc3c(=O)c2c1,growth,SNB-75 CNS; 10 µM unless noted,87.2% and 81.5%
same,growth,SNB-19 CNS; 10 µM unless noted,92.7% and 76.1%
same,growth,U251 CNS,76.7%
same,growth,PC-3 prostate; 10 µM unless noted,83.6% and 70.9%
same,growth,SK-MEL-5 melanoma; 10 µM unless noted,93.3% and 75.5%
same,growth,UACC-62 melanoma; 10 µM unless noted,100% and 101%
same,growth,LOX IMVI melanoma,83% and 58.2%
same,growth,SK-MEL-28 melanoma; 10 µM unless noted,96.1% and 91.3%
Nc1ccc(Cl)c(S(=O)(=O)O)c1,growth,SNB-75 CNS; 10 µM unless noted,93.3%
same,growth,SNB-19 CNS; 10 µM unless noted,94.4%
same,growth,U251 CNS,99.8%
same,growth,PC-3 prostate; 10 µM unless noted,108%
same,growth,SK-MEL-5 melanoma; 10 µM unless noted,101%
same,growth,UACC-62 melanoma; 10 µM unless noted,102%
same,growth,SK-MEL-28 melanoma; 10 µM unless noted,106%
COc1ccc(CCNC(=S)NN)cc1OC,growth,HT29 colon,104%
same,growth,SNB-75 CNS; 10 µM unless noted,106%
same,growth,SNB-19 CNS; 10 µM unless noted,127%
same,growth,U251 CNS,105%
same,growth,PC-3 prostate; 10 µM unless noted,101%
same,growth,SK-MEL-5 melanoma; 10 µM unless noted,103%
same,growth,UACC-62 melanoma; 10 µM unless noted,115%
same,growth,LOX IMVI melanoma,103%
same,growth,SK-MEL-28 melanoma; 10 µM unless noted,114%
N=c1sc2ccccc2n1CC(=O)O,growth,HT29 colon,98%
same,growth,SNB-75 CNS; 10 µM unless noted,100%
same,growth,SNB-19 CNS; 10 µM unless noted,101%
same,growth,PC-3 prostate; 10 µM unless noted,92.7%
same,growth,SK-MEL-5 melanoma; 10 µM unless noted,104%
same,growth,UACC-62 melanoma; 10 µM unless noted,97.2%
same,growth,LOX IMVI melanoma,98.7%
same,growth,SK-MEL-28 melanoma; 10 µM unless noted,112%
Cc1cnc(N)s1,growth,HT29 colon,100%
same,growth,SNB-75 CNS; 10 µM unless noted,71.5%
same,growth,SNB-19 CNS; 10 µM unless noted,91.4%
same,growth,U251 CNS,95.5%
same,growth,PC-3 prostate; 10 µM unless noted,88.9%
same,growth,SK-MEL-5 melanoma; 10 µM unless noted,97.5%
same,growth,UACC-62 melanoma; 10 µM unless noted,90.7%
same,growth,LOX IMVI melanoma,98.6%
same,growth,SK-MEL-28 melanoma; 10 µM unless noted,99.1%
O=C(O)c1cc(=O)[nH]c(=O)[nH]1,growth,HT29 colon,93.3% and 110%
same,growth,SNB-75 CNS; 10 µM unless noted,102% and 86.4%
same,growth,SNB-19 CNS; 10 µM unless noted,111% and 104%
same,growth,PC-3 prostate; 10 µM unless noted,91.4% and 80.3%
same,growth,SK-MEL-5 melanoma; 10 µM unless noted,82.6%
same,growth,UACC-62 melanoma; 10 µM unless noted,103% and 92.5%
same,growth,LOX IMVI melanoma,98.8% and 92.3%
same,growth,SK-MEL-28 melanoma; 10 µM unless noted,114% and 93.6%
CN(C)C(=S)N(C)C,growth,HT29 colon,95.6%
same,growth,SNB-75 CNS; 10 µM unless noted,86.3%
same,growth,SNB-19 CNS; 10 µM unless noted,110%
same,growth,PC-3 prostate; 10 µM unless noted,92.9%
same,growth,SK-MEL-5 melanoma; 10 µM unless noted,108%
same,growth,UACC-62 melanoma; 10 µM unless noted,108%
same,growth,LOX IMVI melanoma,98.4%
same,growth,SK-MEL-28 melanoma; 10 µM unless noted,118%
O=S(=O)(O)c1ccc2cc(O)ccc2c1,growth,HT29 colon,103%
same,growth,SNB-75 CNS; 10 µM unless noted,93.6%
same,growth,SNB-19 CNS; 10 µM unless noted,109%
same,growth,U251 CNS,98.7%
same,growth,PC-3 prostate; 10 µM unless noted,94.7%
same,growth,SK-MEL-5 melanoma; 10 µM unless noted,96.8%
same,growth,UACC-62 melanoma; 10 µM unless noted,99.7%
same,growth,SK-MEL-28 melanoma; 10 µM unless noted,117%
